# Results published in PubChem BioAssay (NCI).
# Compounds without any hit were thinned out: in the full panel of roughly 79,000, 15% have a hit. A number with no mark means an inactive call. Calls of active or inactive are those of the source. Cut-off read from the data, not from the text of the source: active = growth inhibition above about 70%; inactive = the rest.
# Assay: NCI Yeast Anticancer Drug Screen. Data for the mec2-1 strain (AID 157)
# Details: S. cerevisiae mec2-1 strain, stronger effect = higher value
# Protocol: Growth inhibition of yeast strains with defined genetic alterations is measured as a screen for potential anti-cancer activity. Selected strains with alterations in DNA damage repair or cell cycle control were exposed to compounds and growth inhibition was measured relative to vehicle treated controls. The strain used in this assay is mec2-1
# [1] = at 5.0 µM (retest, dose inferred, filed as 0.5)
# [2] = at 50.0 µM (retest, dose inferred, filed as 5.0)
Compound,growth inhibition [1],growth inhibition [2],growth inhibition (at 50.0 µM)
Cc1cc(CCN)c(C)c2c1sc1ccccc12,92% (active),100% (active),94.3% (active)
[pH]1p2[pH]p3p1p3[pH]2.c1cc[c]([Ge]([c]2ccccc2)[c]2ccccc2)cc1.c1cc[c]([Ge]([c]2ccccc2)[c]2ccccc2)cc1.c1cc[c]([Ge]([c]2ccccc2)[c]2ccccc2)cc1,20%,74% (active),59.3%
Clc1ccccc1C#[C][Hg][C]#Cc1ccccc1Cl,3%,94% (active),5.95%
O=C(CCCc1ccccc1)[O][Hg][c]1ccccc1,100% (active),99% (active),99.7% (active)
C/C=C1/C(=O)O[C@]23C=C[C@@H]4C(C(=O)OC)=CO[C@H](O[C@@H]12)[C@@H]43,41%,98% (active),93.8% (active)
COc1cc(/C=C/[N+](=O)[O-])c(OC)cc1Br,27%,45%,83.3% (active)
NC(=O)Nc1ccc([As](Sc2ccccc2C(=O)O)Sc2ccccc2C(=O)O)cc1,-3%,-1%,4.75%
O=[n+]1c2ccccc2n([O-])c2ccccc21,22%,99% (active),–
CC(C)[S-].CC(C)[S-].[Pt+2].c1ccc([PH+](c2ccccc2)c2ccccc2)cc1.c1ccc([PH+](c2ccccc2)c2ccccc2)cc1,5%,97% (active),90.3% (active)
N#CS.[Ag],10%,98% (active),91.7% (active)
C/C(=N\Nc1ccccc1)C(CN(C)C)C(c1ccccc1)c1c(O)c2ccccc2oc1=O (stereo not given),14%,14%,86.2% (active)
CC(C)(C)C1(C)CN(N=O)C(=O)O1 (stereo not given),–,–,-9.7%
Nc1nc(N)c2cnnn2n1,–,–,-13.2%
CN(C)CCN=C(N)N[N+](=O)[O-],–,–,3.75%
CCCCP(=O)(CCCC)CCCC.CCCCP(=O)(CCCC)CCCC.CCCCP(=O)(CCCC)CCCC.CCCCP(=O)(CCCC)CCCC.[Ce+3].[O-][Cl+3]([O-])([O-])O,–,–,36.3%
O=C1NC(=O)C2(OC3c4ccccc4C=CN3C3=C2C(=O)CCC3)C(=O)N1 (stereo not given),–,–,1.8%
C/C=C/COC(=O)CO[N+](=O)[O-],–,–,-4.25%
C(=C/P(c1ccccc1)c1ccccc1)/P(c1ccccc1)c1ccccc1,–,–,8.95%
Nc1ncnc2c1c(Cl)cn2C1OC(CO)C(O)C1O (stereo not given),–,–,15.2%
